In PubChem BioAssay (NCATS):
Results filed as inconclusive are left out. Entries that show only a call come without a potency. Values without a mark were called inactive. Activity calls are given as the source filed them. The call rests on the fitted dose curve; in most records, active means well fitted inhibition curve with a large enough effect; inconclusive means small, poorly fitted or top-dose-only effect; inactive means no such curve, though single readings can be large or run the other way. Where a SMILES comes first, the peptide text is derived from it.

Test system: Zika virus NS2B-NS3 protease (unlinked complex)
Assay: Primary screen GU Rhodamine qHTS for Zika virus inhibitors: Unlinked NS2B-NS3 protease assay (AID 1347159); further: nearly all actives have a fitted effect of over 60% in size
Details: Recombinant ZIKV NS2B-NS3 protease, Rhodamine110 substrate fluorescence; series mostly up to 107 µM
Method in brief: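 Noncovalent NS2B hydrophilic domain–NS3 protease domain complex (25 nM) preincubated 15 min at room temperature with compounds (up to 114 microM) in 10 mM Tris-HCl pH 8.0, 0.01% Tween 20; 1.5 microM Rhodamine110 substrate added, fluorescence change over 15 min fitted to Hill equation.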
Potency means the concentration at half of the fitted maximal effect.

Row | SMILES | Potency | activity change, negative = inhibition
1 | N#Cc1ccnc(N2C(=O)CC[C@H]2C(=O)N(c2cncc(F)c2)[C@H](C(=O)NC2CC(F)(F)C2)c2ccccc2Cl)c1 | inactive | 
2 | C=C1CCC(OC(C)=O)C2(C)CC3(O)OC(=O)C(C)=C3CC12 (centres undefined) | inactive | 
3 | COc1cc2c(Nc3ccc(Cl)c(Cl)c3F)ncnc2cc1OCC1C[C@@H]2CN(C)C[C@@H]2C1 (some centres undefined) | inactive | 
4 | COc1ccc(C)c2sc(NC(=O)c3ccncc3)nc12 | inactive | 
5 | COc1c(OC2OC(CO)C(O)C(O)C2O)ccc(O)c1C(=O)OCc1ccccc1O[C@@H]1O[C@H](CO)[C@@H](O)[C@H](O)[C@H]1O (some centres undefined) | inactive | 
6 | C[C@@H]1O[C@@H](O[C@H]2[C@H](OC(=O)[C@]34CCC(C)(C)C[C@H]3C3=CCC5[C@@]6(C)C[C@H](O)[C@H](O[C@@H]7O[C@H](CO[C@@H]8OC[C@H](O)[C@H](O)[C@H]8O)[C@@H](O)[C@H](O)[C@H]7O)C(C)(C)C6CC[C@@]5(C)[C@]3(C)C[C@H]4O)OC[C@@H](O)[C@@H]2O)[C@H](O)[C@H](O[C@@H]2OC[C@](O)(CO)[C@H]2O)[C@H]1O[C@@H]1OC[C@H](O)[C@H](O[C@@H]2OC[C@@H](O)[C@H](O)[C@H]2O)[C@H]1O (some centres undefined) |  | 12.7% [at 19.1 µM]
7 | CCOC(=O)[C@H](CCc1ccccc1)N[C@@H](C)C(=O)N1C2CCCCC2C[C@H]1C(=O)O (some centres undefined) | inactive | 
8 | CC(=O)O[C@@H]1C[C@@]23C[C@@]24CC[C@H](OC2OC[C@@H](O)[C@H](O)[C@H]2O)C(C)(C)[C@@H]4CC[C@H]3[C@]2(C)CC3OC4(C[C@@H](C)C3[C@@]12C)OCC1(C)OC14 (some centres undefined) | inactive | 
9 | COc1cc(/C=C/C(=O)OC2CC(OC(C)=O)C(OC(C)=O)C3C2CCC2C(=O)OC(c4ccoc4)CC23C)ccc1O[C@@H]1O[C@H](CO)[C@@H](O)[C@H](O)[C@H]1O (some centres undefined) | inactive | 
10 | CC[C@H]1OC(=O)[C@H](C)[C@@H](OC2C[C@@](C)(OC)[C@@H](O)[C@H](C)O2)[C@H](C)[C@@H](OC2O[C@H](C)C[C@H](NC)[C@H]2O)[C@](C)(O)C[C@@H](C)CN(C)[C@H](C)[C@@H](O)[C@]1(C)O (some centres undefined) | inactive | 
11 | COc1cc([C@H]2OC[C@]3(OC(C)=O)[C@@H](c4ccc(O[C@@H]5O[C@H](CO)[C@@H](O)[C@H](O)[C@H]5O)c(OC)c4)OC[C@H]23)ccc1O | inactive | 
12 | C=CC(C)(CC/C=C(\C)CC/C=C(\C)CC(O)/C=C(\C)C(=O)O)O[C@@H]1O[C@H](CO)[C@@H](O)[C@H](O)[C@H]1O[C@@H]1O[C@H](CO)[C@@H](O)[C@H](O)[C@H]1O (some centres undefined) | inactive | 
13 | C[C@@H]1O[C@@H](O[C@H]2[C@H](O)[C@@H](O)[C@H](OC[C@H]3O[C@@H](OC(=O)[C@]45CCC(C)(C)C[C@H]4C4=CCC6[C@@]7(C)C[C@H](O)[C@H](O[C@@H]8O[C@H](CO)[C@@H](O)[C@H](O)[C@H]8O)[C@@](C)(C(=O)O)C7CC[C@@]6(C)[C@]4(C)CC5)[C@H](O[C@@H]4O[C@H](CO)[C@@H](O)[C@H](O)[C@H]4O)[C@@H](O)[C@@H]3O)O[C@@H]2CO)[C@H](O)[C@H](O)[C@H]1O (some centres undefined) |  | -27.3% [at 19.1 µM]
14 | CC1(C)CCCC2(C)C(CO)C3CCC2C31 (centres undefined) | inactive | 
15 | C[C@@H]1O[C@@H](O[C@H]2[C@H](O[C@H]3CC[C@@]4(C)C(CC[C@]5(C)C4CC=C4[C@@H]6CC(C)(C)CC[C@]6(C(=O)O)CC[C@]45C)[C@]3(C)CO)OC[C@H](O)[C@@H]2O)[C@H](O)[C@H](O[C@@H]2OC[C@@H](O)[C@H](O)[C@H]2O)[C@H]1O (some centres undefined) | inactive | 
16 | C=C1CC2[C@]3(C)C(=C(O)C(=O)[C@@]2(C)[C@]2(C(=O)OC)C(=O)C(C)OC(=O)[C@@]12C)C(C)(C)C(=O)CC3O (some centres undefined) | inactive | 
17 | CCOC(=O)c1ccnc(CNCC(=O)N(CC)CCN(C)C)c1 | inactive | 
18 | Cc1nn(C)c2c1C(c1ccc(C(F)(F)F)cc1)C(C#N)=C(N)O2 (centres undefined) | inactive | 
19 | CCOC(=O)[C@H]1O[C@@H]1C(=O)N[C@@H](CC(C)C)C(=O)NCCC(C)C | inactive | 
20 | CCCOc1ccn2c(C(C)=O)cc(-c3ccccc3S(C)(=O)=O)c2c1 | inactive | 

Row | SMILES | Potency | activity change, negative = inhibition
21 | C=CC1C(O[C@@H]2O[C@H](CO)[C@@H](O)[C@H](O)[C@H]2O)OC=C(C(=O)OC)C1Cc1nccc2c1[nH]c1ccccc12 (some centres undefined) | inactive | 
22 | C=C1CCC2(OC1)OC1CC3C4CC=C5CC(O)CC(O[C@@H]6OC[C@@H](O)[C@H](O)[C@H]6O)C5(C)C4CCC3(C)C1(O)C2C (some centres undefined) | inactive | 
23 | COc1cc(/C=C/C(=O)OC[C@H]2O[C@H](O[C@]3(CO)O[C@H](CO)[C@@H](O)[C@@H]3O)[C@H](O)[C@@H](O)[C@@H]2O)cc(OC)c1O | inactive | 
24 | CN[C@@H]1[C@@H](O)[C@@H](O[C@@H]2[C@@H](O)[C@H](O[C@H]3O[C@H](CN)[C@@H](O)[C@H](O)[C@H]3O)[C@@H](N)C[C@H]2NC(=O)[C@@H](O)CN)OC[C@]1(C)O | inactive | 
25 | C[C@@H]1O[C@@H](O[C@@H]2[C@@H](O)[C@H](O[C@@H]3[C@@H](O)[C@@H](O)[C@H](O[C@H]4[C@H](OC(=O)[C@]56CCC(C)(C)C[C@H]5C5=CCC7[C@@]8(C)C[C@H](O)[C@H](O[C@@H]9O[C@@H](C)[C@H](O)[C@@H](O)[C@H]9O)[C@@](C)(CO)C8CC[C@@]7(C)[C@]5(C)C[C@H]6O)O[C@H](C)[C@H](O)[C@@H]4O)O[C@H]3C)OC[C@H]2O)[C@H](O)[C@H](O)[C@H]1O (some centres undefined) |  | -9.55% [at 19.1 µM]
26 | CC1(C)CCC[C@@]2(C)[C@H]1[C@H](O)C=C1COC(=O)[C@@]12O | inactive | 
27 | CN1C(=O)c2ccccc2-n2c(nc3ccccc3c2=O)/C1=C/c1ccccc1 | inactive | 
28 | C[C@@H]1CC[C@]2(C(=O)O)CC[C@]3(C)C(=CCC4[C@]5(C)C(CC[C@]43C)C(C)(C)[C@@H](O)[C@H](O)[C@@H]5O)C2[C@]1(C)O (some centres undefined) | inactive | 
29 | CC(=O)OC1C(O)CC(O[C@@H]2O[C@H](CO)[C@@H](O)[C@H](O)[C@H]2O)C2CCC3C(=O)OC(c4ccoc4)CC3(C)C21 (some centres undefined) | inactive | 
30 | CCc1cc2c(=O)c(-c3nc4ccccc4s3)coc2c(CN2CCCCC2)c1O | 12.6 µM (active) | 
31 | CC1OC(OC2C(C)OC(OC3C(OC(=O)/C=C/c4ccc(O)cc4)C(CO)OC(OC4(COC(=O)/C=C/c5ccc(O)cc5)OC(CO)C(O)C4O)C3OC3OCC(O)(CO)C3O)C(O)C2O)C(O)C(O)C1O (centres undefined) | inactive | 
32 | C=CC(C)(C)C12CC3C(=O)NC(Cc4cnc[nH]4)C(=O)N3C1Nc1ccccc12 (centres undefined) | inactive | 
33 | CC1NC(=O)CNC(=O)C(C(C)C)NC(=O)C2CCCN2C(=O)C(C(C)C)NC(=O)C(Cc2c[nH]c3ccccc23)NC1=O (centres undefined) (cyclo(GAWVPV); configuration not given here) | inactive | 
34 | Cc1ncc([N+](=O)[O-])n1CC(O)CN1CCOCC1 (centres undefined) | inactive | 
35 | COC12CC3C(C(C)C1=CC(=O)O2)C(O)C(OC(C)=O)C1C(C)(C)C(OC(C)=O)CCC31C (centres undefined) | inactive | 
36 | OC[C@H]1O[C@@H](Oc2ccc3c(c2)OC[C@H]2c4cc5c(cc4O[C@@H]32)OCO5)[C@H](O)[C@@H](O)[C@@H]1O | inactive | 
37 | C=C1[C@@H]2CC[C@@]3(C)[C@H](c4ccoc4)OC(=O)C[C@]13O[C@H]1CC(=O)C(C)(C)[C@H](CC(=O)OC)[C@]12C | inactive | 
38 | C=CC(C)(C)O[C@@H]1O[C@H](CO[C@@H]2OC[C@](O)(CO)[C@H]2O)[C@@H](O)[C@H](O)[C@H]1O | inactive | 
39 | Nc1ncnc2c1ncn2[C@H]1CCCO1 | inactive | 
